Out of some 5,500 compounds screened, about 2,000 (36%) were called active. About 18% were inconclusive and are not listed. Rule as the data show it: active = normalized growth mostly below about 0.91 (no sharp cut-off); inconclusive = no clear call, values can overlap the other calls; inactive = mostly above about 0.92. This is one part of the list.
Assay: chemical genetic growth profiling, strain panel (AID 1159580);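 also: tested at 20 µM; growth read once vehicle control cultures reached saturation at 30 °C; 1 = growth at the plate median or of vehicle wells; lower values mean less growth of the strain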
Details: S. cerevisiae deletion strains, growth OD

Measured: normalized growth

C/C=C\C1=C(C(=O)O)N2C(=O)C(NC(=O)C(N)c3ccc(O)cc3)C2SC1 (centres undefined)
inactive: locus YAL021C, strain ccr4, active compounds read low 0.983 | locus YAL026C, strain drs2, active compounds read low 1.01 | locus YAL030W, strain snc1, active compounds read low 1 | locus YBL061C, strain skt5, active compounds read low 1.02 | locus YBR009C, strain hhf1, active compounds read low 1.01 | locus YBR023C, strain chs3, active compounds read low 1.01 | locus YBR171W, strain sec66, active compounds read low 1.01 | locus YBR231C, strain swc5, active compounds read low 1.01 | locus YBR279W, strain paf1, active compounds read low 1 | locus YCL011C, strain gbp2, active compounds read low 1 | locus YCL016C, strain dcc1, active compounds read low 1 | locus YCL061C, strain MRC1, active compounds read low 1 | locus YCL069W, strain vba3, active compounds read low 1.01 | locus YCR088W, strain abp1, active compounds read low 1.01 | locus YDL005C, strain med2, active compounds read low 1 | locus YDL040C, strain nat1, active compounds read low 1.01 | locus YDR001C, strain nth1, active compounds read low 1.01 | locus YDR069C, strain doa4, active compounds read low 0.995 | locus YDR137W, strain rgp1, active compounds read low 1.01 | locus YDR159W, strain sac3, active compounds read low 0.987 | locus YDR195W, strain ref2 0.978 | locus YDR297W, strain sur2, active compounds read low 1 | locus YDR334W, strain swr1, active compounds read low 1.01 | locus YDR335W, strain msn5, active compounds read low 1.01 | locus YDR392W, strain spt3, active compounds read low 0.991 | locus YEL003W, strain gim4, active compounds read low 1 | locus YEL037C, strain rad23, active compounds read low 1.01 | locus YEL061C, strain CIN8 (second series), active compounds read low 1 | locus YER015W, strain faa2, active compounds read low 1 | locus YER016W, strain bim1, active compounds read low 1.01 | locus YER111C, strain swi4, active compounds read low 0.996 | locus YER155C, strain BEM2 (second series), active compounds read low 1.01 | locus YFR010W, strain ubp6, active compounds read low 1.02 | locus YGL167C, strain pmr1, active compounds read low 1.01 | locus YGL173C, strain kem1, active compounds read low 1 | locus YGL227W, strain vid30, active compounds read low 1.01 | locus YGL240W, strain doc1, active compounds read low 0.988 | locus YGL253W, strain hxk2, active compounds read low 1.01 | locus YHR013C, strain ard1, active compounds read low 0.997 | locus YHR027C, strain rpn1, active compounds read low 0.993 | locus YHR030C, strain SLT2, active compounds read low 1.02 | locus YHR079C, strain IRE1, active compounds read low 1.04 | locus YHR142W, strain chs7, active compounds read low 1.03 | locus YJL092W, strain hpr5, active compounds read low 1.01 | locus YJL095W, strain BCK1 (second series), active compounds read low 0.998 | locus YJL095W, strain BCK1, active compounds read low 0.997 | locus YJL115W, strain asf1, active compounds read low 0.999 | locus YJL129C, strain trk1, active compounds read low 1.02 | locus YJL154C, strain vps35, active compounds read low 1.01 | locus YJL164C, strain tpk1, active compounds read low 1.02 | locus YJL166W, strain qcr8, active compounds read low 1 | locus YJR066W, strain TOR1, active compounds read low 0.982 | locus YKL160W, strain elf1, active compounds read low 1 | locus YKR026C, strain gcn3, active compounds read low 1 | locus YKR091W, strain srl3, active compounds read low 1 | locus YLL001W, strain dnm1, active compounds read low 1.01 | locus YLL026W, active compounds read low 0.999 | locus YLL041C, strain sdh2, active compounds read low 1.03 | locus YLR027C, strain aat2, active compounds read low 1.01 | locus YLR113W, strain HOG1, active compounds read low 0.957 | locus YLR221C, strain rsa3, active compounds read low 1 | locus YLR258W, strain gsy2, active compounds read low 1.02 | locus YLR262C, strain YPT6 (second series), active compounds read low 1.01 | locus YLR320W, strain mms22, active compounds read low 1.02 | locus YLR342W, strain FKS1, active compounds read low 1 | locus YLR357W, strain rsc2, active compounds read low 1.01 | locus YLR370C, strain arc18, active compounds read low 1.02 | locus YLR384C, strain iki3, active compounds read low 1.02 | locus YML120C, strain ndi1, active compounds read low 1.02 | locus YMR058W, strain fet3, active compounds read low 1.01 | locus YMR125W, strain sto1, active compounds read low 1.02 | locus YMR129W, active compounds read low 1.01 | locus YMR205C, strain PFK2, active compounds read low 1.02 | locus YMR231W, strain pep5, active compounds read low 1 | locus YNL071W, strain lat1, active compounds read low 1.01 | locus YNL183C, strain NPR1, active compounds read low 0.959 | locus YNL209W, strain ssb2, active compounds read low 0.997 | locus YNL248C, strain rpa49, active compounds read low 1.02 | locus YNL322C, strain KRE1 (second series), active compounds read low 0.994 | locus YNR049C, strain mso1, active compounds read low 1.03 | locus YOR001W, strain rrp6, active compounds read low 1.02 | locus YOR070C, strain gyp1, active compounds read low 1.01 | locus YOR080W, strain dia2, active compounds read low 1.01 | locus YOR083W, strain WHI5, active compounds read low 1.01 | locus YOR106W, strain vam3, active compounds read low 0.997 | locus YOR231W, strain MKK1, active compounds read low 1.01 | locus YOR265W, strain rbl2, active compounds read low 1.02 | locus YOR270C, strain vph1, active compounds read low 1.04 | locus YOR290C, strain snf2, active compounds read low 1 | locus YPL051W, strain arl3, active compounds read low 1.01 | locus YPL078C, strain atp4, active compounds read low 1.02 | locus YPL106C, strain sse1, active compounds read low 1 | locus YPL240C, strain hsp82, active compounds read low 1.01 | locus YPL256C, strain CLN2, active compounds read low 1.04

Source: PubChem BioAssay AID1159580 (chemical genetic matrix, 2015)
